ASM inhibitor: Inhibitors of Secretory Acid Sphingomyelinase (S-ASM): qHTS; 0.006% of 340,000 active; Sphingomyelin phosphodiesterase (Homo sapiens), P17405; AID 504937, 2011; Potency, µM (highest dose often 57.5 µM), for the others: top-dose activity change, negative = inhibition, most hits filed as inhibitors; placental ASM, HMU-PC fluorogenic substrate, 60 min; also: potency is read from the fitted curve at half-maximal effect
Target sequence (P17405 47-631 limits assumed): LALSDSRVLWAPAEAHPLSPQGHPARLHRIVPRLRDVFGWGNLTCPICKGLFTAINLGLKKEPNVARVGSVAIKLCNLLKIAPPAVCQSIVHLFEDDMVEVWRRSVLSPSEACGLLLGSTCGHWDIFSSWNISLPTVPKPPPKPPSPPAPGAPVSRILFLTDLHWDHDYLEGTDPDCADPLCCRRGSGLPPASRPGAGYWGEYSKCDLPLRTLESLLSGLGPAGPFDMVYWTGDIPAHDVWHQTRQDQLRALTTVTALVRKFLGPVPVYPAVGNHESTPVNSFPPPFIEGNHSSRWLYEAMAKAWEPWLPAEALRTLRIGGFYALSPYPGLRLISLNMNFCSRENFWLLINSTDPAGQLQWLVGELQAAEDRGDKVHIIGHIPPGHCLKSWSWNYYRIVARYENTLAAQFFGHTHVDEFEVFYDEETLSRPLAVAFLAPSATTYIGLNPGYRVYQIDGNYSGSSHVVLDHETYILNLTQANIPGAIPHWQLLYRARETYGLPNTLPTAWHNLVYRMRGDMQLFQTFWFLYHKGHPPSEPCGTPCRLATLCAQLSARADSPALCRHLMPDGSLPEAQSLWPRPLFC
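Fluorogenic HMU-PC substrate (9 uM final) is turned over by placental ASM in 60 min at 37 C after a 10 min compound preincubation. Reaction ended by alkaline stop (pH 10), with fluorescence read at 386/447 nm.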
IL1B secr inh: qHTS for Inhibitors of Inflammasome Signaling: IL-1-beta AlphaLISA Primary Screen; THP-1 LPS/ATP IL-1B secretion, AlphaLISA, 16 h; stronger effect = lower value; activity change, % at 57.5 µM; 4.7% of 360,000 active; AID 743279, 2014; in the data active = activity change below about -50%; inconclusive = mostly about -30% to -49%; also: % is scaled to controls: 0 for no effect and ±100 for the full control effect
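Secreted IL-1B measured by AlphaLISA bead assay after 16 h compound exposure of THP-1 cells; compounds (final up to 57.5 uM) added 1 h before LPS (250 ng/mL) and ATP (1.25 mM) stimulation; lower signal means less secretion.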
DT40 TDP1 no CPT: qHTS for Inhibitors of human tyrosyl-DNA phosphodiesterase 1 (TDP1): qHTS in cells in absence of CPT; Potency, µM (series often up to 46.2 µM), inactives show at the top dose activity change, negative = growth inhibition, most hits filed as inhibitors; 15% of 420,000 active; DT40 Tdp1-/- hTDP1 cells, no CPT, ATP luminescence, 48 h; also: potency is read from the fitted curve at half-maximal effect; % is scaled to controls: 0 for no effect and ±100 for the full control effect; nearly all actives have a fitted effect of over 55% in size
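Stably hTDP1-transfected Tdp1-null chicken DT40 cells were treated with library compounds minus camptothecin and grown for at least 48 hr at 37 °C, after which cellular ATP was quantified by luminescence.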
HepG2 tox: qHTS for Inhibitors of TGF-b: Cytotox Counterscreen; HepG2 CAGA-GFP viability, ATP luminescence, 18 h; Potency, µM (series often up to 46.1 µM), inactives show top-dose activity change, negative = cytotoxicity, actives largely listed as cytotoxic; 0.76% of 410,000 active; also: potency is read from the fitted curve at half-maximal effect
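CellTiter-Glo luminescence gave cytotoxicity after 18 hours at 37 degrees C. The cells were HepG2 CAGA-GFP in 1% FBS DMEM, stimulated with 500 pg/mL TGF-beta after compound addition. %Activity was normalised to no-cell wells (complete cell-killing) and DMSO (no toxicity), and curves were fitted and classified.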
DT40 TDP1 CPT: qHTS for Inhibitors of human tyrosyl-DNA phosphodiesterase 1 (TDP1): qHTS in cells in presence of CPT; 12% of 420,000 active; AID 686979, 2013; chicken DT40 Tdp1-/-;hTDP1 cells + 20 nM CPT, ATP luminescence, 48 h; Potency, µM (top dose mostly 46.2 µM), for inactives: top-dose activity change, negative = growth inhibition, hits mostly inhibitors; also: potency is read from the fitted curve at half-maximal effect; % is scaled to controls: 0 for no effect and ±100 for the full control effect; nearly all actives have a fitted effect of over 55% in size
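Chicken DT40 Tdp1-/- cells stably complemented with human TDP1 were seeded at 400 cells/well in medium containing 20 nM camptothecin, exposed to pin-transferred compounds, and grown at 37 °C for at least 48 hr. Viability was read as ATP luminescence.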
TGFb inhibitor: qHTS for Inhibitors of TGF-b. HepG2 CAGA-GFP TGF-b/SMAD3 reporter, GFP fluorescence, 18 h; TGF-beta stimulated, 500 pg/mL final. Potency, µM (highest dose often 46.1 µM), for inactives: top-dose activity, negative = inhibition, hits mostly inhibitors. 1.2% of 410,000 active; also: potency is read from the fitted curve at half-maximal effect; % is scaled to controls: 0 for no effect and ±100 for the full control effect; nearly all actives have a fitted effect of over 65% in size
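HEPG2 CAGA-GFP, 1000 cells/well; 2 h settle, 37 C; cpd via pin tool; TGF-b 500 pg/mL final; 18 h, 37 C; GFP imaging ex488/em500-530; %Activity normalised to -TGF-b and +DMSO controls; CRC fit, curve class.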
Starred values were filed as active, the others as inactive. In the library only some 19% were active in any assay of this set; here they are far more common. Unless noted, calls follow the shape of the dose curve; as a rule, active = well fitted curve in the direction sought with a large enough effect; inconclusive = small, poorly fitted or top-dose-only effect, or another doubt; inactive = no such curve, though single readings can be large; an effect the other way counts as inactive or inconclusive.

Results for COc1cccc(-c2nc(-c3ccccc3)no2)c1 ?
ASM inhibitor: -6%; IL1B secr inh: 8; DT40 TDP1 no CPT: -15%; HepG2 tox: -20%; DT40 TDP1 CPT: -12%; TGFb inhibitor: -14%

What do the screens show for `O=S(=O)(c1ccccc1)N1CCC[C@@]2(CCN(c3ncccn3)C2)C1`?
DT40 TDP1 no CPT: -19%; DT40 TDP1 CPT: -5%

Results for Cc1ccc(Cn2cc(CN3CC(N4CCSCC4)CS3(=O)=O)nn2)cc1 (stereo unspecified) ?
IL1B secr inh: -4; DT40 TDP1 no CPT: -22%; DT40 TDP1 CPT: -4%

What do the screens show for `Cc1cccc(COc2ncnc3nc[nH]c23)c1`?
ASM inhibitor: -4%; IL1B secr inh: 12; DT40 TDP1 no CPT: 13µM*; HepG2 tox: -7%; DT40 TDP1 CPT: inconclusive; TGFb inhibitor: 1%

Results for Cc1ccc(C(=O)NCC(c2ccc3c(c2)OCO3)N2CCN(c3ccc(F)cc3)CC2)cc1 (stereo unspecified) ?
DT40 TDP1 no CPT: 1.5µM*; HepG2 tox: -35%; DT40 TDP1 CPT: 2.9µM*; TGFb inhibitor: inconclusive

Results for CCc1ccc2nc(/N=C(\N)NC(=O)c3ccccc3)nc(C)c2c1 ?
ASM inhibitor: -4%; IL1B secr inh: -15; DT40 TDP1 no CPT: 16µM*; HepG2 tox: -40%; DT40 TDP1 CPT: inconclusive; TGFb inhibitor: -2%

What do the screens show for `CCOc1ccccc1NC(=O)COc1coc(CN2CCc3ccccc32)cc1=O`?
ASM inhibitor: -2%; IL1B secr inh: 19; DT40 TDP1 no CPT: inconclusive; HepG2 tox: -11%; DT40 TDP1 CPT: inconclusive; TGFb inhibitor: -1%

Results for C[C@@H](c1ccccc1)N1C[C@@H](COCc2ccccc2)Oc2cc(N3CC[C@H](O)C3)ccc2S1(=O)=O ?
IL1B secr inh: 17; DT40 TDP1 no CPT: 18µM*; DT40 TDP1 CPT: inconclusive

How did COc1cccc(/C=N/NC(=O)c2c(C)nc3ccc(Cl)cn23)c1O do in these assays?
ASM inhibitor: -2%; IL1B secr inh: 141; DT40 TDP1 no CPT: 1µM*; HepG2 tox: -17%; DT40 TDP1 CPT: 0.92µM*; TGFb inhibitor: -16%

How did COC(=O)c1ccc(C2c3c(oc4ccccc4c3=O)C(=O)N2CCCN2CCOCC2)cc1 (stereo unspecified) do in these assays?
ASM inhibitor: 2%; IL1B secr inh: -21; DT40 TDP1 no CPT: inconclusive; HepG2 tox: -5%; DT40 TDP1 CPT: 21µM*; TGFb inhibitor: 6%

What do the screens show for `O=C(NCCF)C1Nc2ccc(OC(F)(F)F)cc2C2C=CCC12` (stereo unspecified)?
ASM inhibitor: 1%; IL1B secr inh: 0; DT40 TDP1 no CPT: -24%; HepG2 tox: -5%; DT40 TDP1 CPT: inconclusive; TGFb inhibitor: -23%

What do the screens show for `CC1(Cc2ccc(OC(F)(F)F)cc2)C(=O)Nc2ccc(OC(F)(F)F)cc21` (stereo unspecified)?
IL1B secr inh: -13; DT40 TDP1 no CPT: inconclusive; HepG2 tox: 18µM*; DT40 TDP1 CPT: inconclusive; TGFb inhibitor: inconclusive

How did CC1CCN(C(=O)Cn2c(=O)n(CCCC(=O)NCc3ccco3)c(=O)c3sccc32)CC1 do in these assays?
ASM inhibitor: -1%; IL1B secr inh: 12; DT40 TDP1 no CPT: -1%; HepG2 tox: -28%; DT40 TDP1 CPT: 0%; TGFb inhibitor: 5%

What do the screens show for `Cc1cccc(CN2CCC(N3CC(C)OC(C)C3)CC2)c1` (stereo unspecified)?
ASM inhibitor: -5%; IL1B secr inh: -1; DT40 TDP1 no CPT: 8%; HepG2 tox: -7%; DT40 TDP1 CPT: 17%; TGFb inhibitor: -2%

How did CCN(CCCNC(=O)c1cc2cc3ccc(OC)cc3nc2s1)c1cccc(C)c1 do in these assays?
DT40 TDP1 no CPT: inconclusive; HepG2 tox: 13µM*; DT40 TDP1 CPT: inconclusive; TGFb inhibitor: 13µM*

How did COc1ccc(OCC(=O)N2CCN(c3nnc(-c4ccccc4)c4ccccc34)CC2)cc1 do in these assays?
ASM inhibitor: -9%; IL1B secr inh: -66*; DT40 TDP1 no CPT: 18µM*; HepG2 tox: -13%; DT40 TDP1 CPT: 16µM*; TGFb inhibitor: -4%

Results for COc1ccccc1/C=C/C(=O)Oc1cccc2cccnc12 ?
ASM inhibitor: -7%; IL1B secr inh: 0; DT40 TDP1 no CPT: 16µM*; HepG2 tox: 10µM*; DT40 TDP1 CPT: inconclusive; TGFb inhibitor: 7.9µM*

How did CC(=O)Nc1cccc(NC(=O)c2ccc([N+](=O)[O-])cc2Cl)c1 do in these assays?
ASM inhibitor: -2%; IL1B secr inh: 3; DT40 TDP1 no CPT: inconclusive; HepG2 tox: -2%; DT40 TDP1 CPT: -17%; TGFb inhibitor: 8%

How did Cc1cccc(OCC(=O)N(Cc2nnc(-c3ccccc3Cl)o2)C2CC2)c1 do in these assays?
ASM inhibitor: -2%; IL1B secr inh: -2; DT40 TDP1 no CPT: inconclusive; HepG2 tox: 0%; DT40 TDP1 CPT: 16µM*; TGFb inhibitor: 2%

How did COc1cccc(CC(=O)NCC2Cc3cc(Cl)cc(-c4ncccn4)c3O2)c1 (stereo unspecified) do in these assays?
DT40 TDP1 no CPT: -28%; DT40 TDP1 CPT: inconclusive

How did CCOC(=O)c1cn(CC(=O)Nc2ccc(OC)cc2OC)nn1 do in these assays?
ASM inhibitor: -4%; IL1B secr inh: 24; DT40 TDP1 no CPT: 0%; HepG2 tox: 4%; DT40 TDP1 CPT: 3%; TGFb inhibitor: 3%

Results for Cc1c(-c2cccc(Cl)c2)nc2ccccc2c1C(=O)OC/C(O)=C(\C#N)c1nc2ccccc2[nH]1 ?
ASM inhibitor: 75%; IL1B secr inh: 7; DT40 TDP1 no CPT: 21µM*; HepG2 tox: -14%; DT40 TDP1 CPT: 15µM*; TGFb inhibitor: 26%

What do the screens show for `Cc1ccc(-n2c(SCC(=O)Nc3cc(S(=O)(=O)N4CCOCC4)ccc3Cl)nc3ccccc3c2=O)cc1`?
ASM inhibitor: 0%; IL1B secr inh: 7; DT40 TDP1 no CPT: -6%; HepG2 tox: -24%; DT40 TDP1 CPT: -25%; TGFb inhibitor: inconclusive

What do the screens show for `COc1ccc(N2CCN(CCCNC(=O)c3nnc(Cc4ccc(F)cc4)o3)CC2)cc1`?
DT40 TDP1 no CPT: inconclusive; HepG2 tox: -22%; DT40 TDP1 CPT: 16µM*; TGFb inhibitor: 7%
